Reference: PubChem BioAssay AID434958 (Southern Research Specialized Biocontainment Screening …, 2010)
The campaign covered roughly 1,200 compounds. About 400 (33%) were called active. Not all results are given here. Potency and affinity values are given separately. Unmarked numbers belong to inactive results. No rule for the calls is given here.

Experiment: mammalian cell cytotoxicity, dose response, cytotoxicity control (AID 434958);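 also: cells exposed to compound for 72 hours before readout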
Settings: cytotoxicity counter-screen; series mostly up to 40 µM; viability: at the top concentration
With `CCOC(=O)N1CCN(CC(=O)Nc2nnc(C(F)(F)F)s2)CC1` the “viability” value was 98.6%.
In the case of `COC(=O)N1C(=O)[C@](Cc2ccccc2)(c2ccccc2)N1C(=O)OC`, the “viability” value is reported as 96.3%.
For `CCC(=O)Nc1cc(OC)c(NC(=O)c2ccccc2)cc1OC`, the “viability” value was 92.4%.
For `COc1ccc(Nc2cc(C(=O)NCc3ccco3)c3ccccc3n2)c(OC)c1`, the “viability” value was 88.6%.
With `CC(C)C(=O)Nc1ccc(NC(=S)NC(=O)c2ccc([N+](=O)[O-])cc2)cc1` the “viability” value was 103%.
For `Cn1c(O)c(C2=c3ccccc3=NC2=O)[nH]c1=S`, the “viability” value was 88.5%.
With `C=CCNC1=C(Cl)C(=O)N(c2cccc(Cl)c2Cl)C1=O` the “viability” value was 110%.
In the case of `O=C(CN1C(=O)c2cccc([N+](=O)[O-])c2C1=O)N1CCN(c2ccc(F)cc2)CC1`, the “viability” value is reported as 102%.
In the case of `Cc1cc(C)c(O)c(-c2cc(C(=O)NCc3ccccc3)[nH]n2)c1`, the “viability” value is reported as 83.2%.
With `CCCn1nc2cc(C(=O)NCCCCc3ccccc3)ccc2c1OCC` the “viability” value was 96.3%.
For `COCCCNc1nc(SCc2ccccc2)nc2sc3c(c12)CCC3`, the “viability” value was 94.6%.
In the case of `CCC(CC)c1nnc(NC(=O)c2ccc(N3CCCCC3)c([N+](=O)[O-])c2)s1`, the “viability” value is reported as 88.6%.
For `Cc1cc2ccccc2n1CCNC(=O)COc1ccccc1`, the “viability” value was 88.3%.
In the case of `Cc1ccc(C(=O)NCCc2nnc3ccc(SCC(=O)Nc4ccccc4C)nn23)cc1`, the “viability” value is reported as 91.8%.
For `CCN(CC)c1ccc(S(=O)(=O)N2CCOCC2)cc1NC(=O)CSc1cccc[n+]1[O-]`, the “viability” value was 99.1%.
With `O=C(CNc1ccccc1Cl)Nc1cc(S(=O)(=O)N2CCOCC2)ccc1Cl` the “viability” value was 88.4%.
In the case of `CC(=O)COc1ccc2c3c(c(=O)oc2c1C)CCCCC3`, the “viability” value is reported as 88.8%.
In the case of `CCOC(=O)Cn1nc(-c2ccc(C)cc2)c2ccccc2c1=O`, the “viability” value is reported as 99.6%.
For `CCOC(=O)C1CCN(C(=O)CCCCn2c(=O)[nH]c3ccccc3c2=O)CC1`, the “viability” value was 101%.
With `Cc1ccc(NC(=O)C2(c3ccccc3)CC2(Cl)Cl)cc1C` (stereo not given) the “viability” value was 88.7%.
In the case of `CCOc1cc(/C=N\Nc2ccc([N+](=O)[O-])cc2)ccc1OCC(=O)Nc1ccc(C)c(C)c1`, the “viability” value is reported as 92.4%.
For `Cc1ccccc1OCC(=O)Nc1ccccc1N1CCCCC1`, the “viability” value was 84.7%.
With `CN(C)C(=O)c1ccc(-n2nc(C(F)(F)F)c3c2CCCC3)cc1` the “viability” value was 105%.
In the case of `CC(=O)Nc1cccc(/C(C)=N/NC(N)=S)c1`, the “viability” value is reported as 98.6%.
With `Cc1c(-c2ccccc2)cnc2c(C)cccc12` the “viability” value was 94%.
In the case of `Cc1cc(NC(=O)CSc2ncnc3c2cnn3-c2ccccc2)no1`, the “viability” value is reported as 107%.
For `Cc1cc(NC(=O)COc2nnc(-c3ccccc3)c3ccccc23)no1`, the “viability” value was 102%.
In the case of `CCOC(=O)c1ccc(C(=O)NNC(=O)C2CC=CCC2)cc1` (stereo not given), the “viability” value is reported as 95.2%.
In the case of `O=C(Nc1ccccc1)c1c2c(nc3ccccc13)CCCC2`, the “viability” value is reported as 109%.
For `CC12CCC(C/C1=N/NC(=O)Nc1ccccc1)C2(C)C` (stereo not given), the “viability” value was 83.7%.
In the case of `Cc1cc(C)c(C)c(S(=O)(=O)N2C(=S)NC(=O)C2C(C)C)c1C` (stereo not given), the “viability” value is reported as 89.1%.
In the case of `O=C(c1cc2c(s1)CCCC2)n1cccn1`, the “viability” value is reported as 101%.
With `O=C(N/N=C\c1cn[nH]c1-c1ccc(Cl)cc1)c1cccs1` the “viability” value was 95.4%.
For `O=C(CSc1nnc(SCc2ccc(Cl)cc2)s1)c1ccc2c(c1)OCO2`, the “viability” value was 93.7%.
With `C=CCSc1nc2c(c(-c3ccsc3)c1C#N)CN(C)CC2` the “viability” value was 92.9%.
For `O=C(NN1C(=O)C2C(C1=O)C1C=CC2C12CC2)c1ccncc1` (stereo not given), the “viability” value was 106%.
For `O=c1[nH]c(CN(CCO)CCO)nc2c1C1(CCCCC1)Cc1ccccc1-2`, the “viability” value was 94.6%.
With `CN(/N=C/c1ccncc1)c1cnc2ccccc2n1` the “viability” value was 87%.
With `c1ccc(-c2n[nH]c3c2CCC3)cc1` the “viability” value was 97.4%.
In the case of `CSc1ncnc2c1ccn2CC(=O)Nc1ccc(C)c(C)c1`, the “viability” value is reported as 109%.
In the case of `CCCOc1ccccc1NC(=O)/C=C/C(N)=O`, the “viability” value is reported as 104%.
For `CC(=O)OCC(=O)Nc1ccc(C(C)=O)cc1`, the “viability” value was 97.7%.
In the case of `CC(C)(C)[C@@H]1C=C(C(=O)Nc2ccccc2)O[C@H](OCc2ccc(CO)cc2)C1`, the “viability” value is reported as 84.5%.
In the case of `Cc1cccnc1NC(=S)NC(=O)c1cncc(Br)c1`, the “viability” value is reported as 97.7%.
In the case of `COc1ccc(CNC(=O)C2CCN(S(=O)(=O)c3c(C)noc3/C=C/N(C)C)CC2)cc1`, the “viability” value is reported as 99.2%.
For `CC(C)(C)C1CCC(OCC(O)CN2CCN(c3ccccn3)CC2)CC1` (stereo not given), the “viability” value was 92.3%.
For `COc1ccc(-c2csc(-c3cccs3)n2)c(OC)c1`, the “viability” value was 91%.
With `CCC(=O)Oc1oc(-c2ccccc2)nc1C=Nc1ccc(C)cc1` the “viability” value was 85.8%.
In the case of `CCn1cc(C(=O)O)c(=O)c2cc(F)c(N3CCN(C(=S)NC(=O)c4ccccc4C)CC3)cc21`, the “viability” value is reported as 96.7%.
With `COC(=O)c1cc(OC)c(OC)cc1NC(=S)N1CCN(C)CC1` the “viability” value was 97.6%.
With `Cc1nnc(SCC2=C(C(=O)O)N3C(=O)C(NC(=O)COc4ccc(F)cc4)C3SC2)s1` (stereo not given) the “viability” value was 109%.
In the case of `COc1ccc(C(=O)Nc2cccc3c2CCCC3)c(OC)c1`, the “viability” value is reported as 89.2%.
For `O=C(Oc1c(-c2ccccc2)c(=O)n2c3c(cccc13)CC2)c1cccc([N+](=O)[O-])c1`, the “viability” value was 99%.
For `CC1CN(C(=S)NC(=O)c2cccc([N+](=O)[O-])c2)CC(C)O1` (stereo not given), the “viability” value was 97.2%.
For `COc1cc(C(=S)N2CCOCC2)ccc1OC(=O)c1ccc([N+](=O)[O-])cc1[N+](=O)[O-]`, the “viability” value was 84.7%.
In the case of `CN(C)c1ccc(/C=N/NC(N)=S)cc1[N+](=O)[O-]`, the “viability” value is reported as 101%.
For `O=C(CCCCCN1C(=O)c2cccc([N+](=O)[O-])c2C1=O)Nc1ccccc1F`, the “viability” value was 105%.
For `CC(=O)NC(=S)Nc1ccc(NC(=O)c2cccs2)cc1`, the “viability” value was 107%.
In the case of `CCN=c1scc(-c2ccccc2)n1/N=C/c1ccccn1`, the “viability” value is reported as 89.3%.
In the case of `CC1CCc2nc(NC(=O)C3COc4ccccc4O3)sc2C1` (stereo not given), the “viability” value is reported as 84.2%.
With `COc1ccc(CCNCc2csc3nc4ccccc4n23)cc1OC` the “viability” value was 90%.
In the case of `Cc1cc(C)cc(NC(=S)NN)c1`, the “viability” value is reported as 80.8%.
With `CSc1ccc(/C=C/C(=O)NC23CC4CC(CC(C4)C2)C3)cc1` the “viability” value was 85.6%.
For `c1ccc(-c2cc3ccccc3[nH]2)cc1`, the “viability” value was 99.8%.
In the case of `C/C(=N\NC(=O)c1cc2c(s1)CCC(C)C2)c1ccc[nH]1` (stereo not given), the “viability” value is reported as 93.7%.
In the case of `Cc1cccc2c(C(=O)n3cccn3)cc(-c3ccccc3Cl)nc12`, the “viability” value is reported as 104%.
With `O=C(Oc1c(-c2ccccc2)c(=O)n2c3c(cccc13)CC2)c1ccc(F)cc1` the “viability” value was 104%.
With `COc1ccccc1-c1cc(C(=O)Nc2c(C)n(C)n(-c3ccccc3)c2=O)no1` the “viability” value was 100%.
In the case of `COc1ccc(OC)c(-c2cc(C(=O)Nc3c(C)n(C)n(-c4ccccc4)c3=O)no2)c1`, the “viability” value is reported as 84.8%.
For `O=C(CCSc1ccc(Cl)c(Cl)c1)NC12CC3CC(CC(C3)C1)C2`, the “viability” value was 85.1%.
